PubChem BioAssay (EPA / NIEHS)
“And” between values parts separate entries of the source, which are not always exact repeats. Equal entries are not always repeated. A structure can be active in one record and inactive in another. The source made the active and inactive calls. How the source made its calls: active means hit-call score of the fitted dose curve at least 0.9, where 1 is the maximum; inactive means score below 0.9.

Legend:
[1] = target: Transcription factor E2F1 (Homo sapiens) (UniProt Q01094); assay: ATG_E2F_CIS: Attagene CIS-FACTORIAL HepG2 Assay for human E2F Transcription Factor 1 (AID 2282935); details: HepG2 Attagene cis-reporter, E2F reporter RNA transcripts; actives raise or lower the signal
Transcription factor E2F1 (Homo sapiens), sequence (Q01094 whole entry, looked up): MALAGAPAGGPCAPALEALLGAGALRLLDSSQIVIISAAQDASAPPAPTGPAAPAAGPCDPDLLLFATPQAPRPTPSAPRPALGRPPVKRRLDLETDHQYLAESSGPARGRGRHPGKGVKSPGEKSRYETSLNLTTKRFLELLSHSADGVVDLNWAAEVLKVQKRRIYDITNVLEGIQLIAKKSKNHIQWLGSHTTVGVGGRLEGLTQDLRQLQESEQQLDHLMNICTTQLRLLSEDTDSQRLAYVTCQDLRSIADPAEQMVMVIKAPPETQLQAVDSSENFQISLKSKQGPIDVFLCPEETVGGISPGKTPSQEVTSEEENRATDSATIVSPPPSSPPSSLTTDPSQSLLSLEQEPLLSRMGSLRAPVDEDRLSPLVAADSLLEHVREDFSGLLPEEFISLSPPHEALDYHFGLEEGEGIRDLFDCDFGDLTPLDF
In short: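 Total RNA from 24 h-treated, reporter-transfected HepG2 cells undergoes DNase I treatment, oligo(dT) reverse transcription, PCR and 6-FAM primer extension before capillary electrophoresis.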

[2] = ATG_E_Box_CIS: Attagene CIS-FACTORIAL HepG2 Assay for human Enhancer Box (E-box) (AID 2282936); details: HepG2 E-box cis-reporter transcription, actives raise or lower the signal
In short: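 DMSO served as negative control and baseline for bidirectional fitting. Human hepatoma HepG2 cells, transiently transfected with cis-reporter constructs, were dosed 24 h; reporter mRNA read by RT-PCR and capillary electrophoresis.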

[3] = ATG_M_61_CIS: Attagene CIS-FACTORIAL HepG2 Assay for M61 Transcription Factor (Internal Marker) (AID 2282937); details: HepG2 Attagene CIS-FACTORIAL M61 internal marker reporter; actives raise or lower the signal
In short: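 Readout is reporter mRNA by RT-PCR, fluorescent primer extension and capillary electrophoresis, with gain or loss fitted relative to DMSO. Transfected HepG2 cells carrying endogenous-TF-driven cis reporters were exposed to chemicals for 24 hours.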

[4] = ATG_EGR_CIS: Attagene CIS-FACTORIAL HepG2 Assay for human Early Growth Response 1 (EGR1) (AID 2282938); details: HepG2 Attagene CIS-FACTORIAL EGR reporter mRNA; actives raise or lower the signal
In short: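 After 24 h compound exposure, RNA from reporter-transfected HepG2 cells was reverse-transcribed, PCR-amplified, fluorescently labelled and resolved by capillary electrophoresis. EGR1 reporter transcript changes, up or down, were fitted against DMSO, reflecting endogenous transcription-factor activity.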

[5] = ATG_M_19_CIS: Attagene CIS-FACTORIAL HepG2 Assay for M19 Transcription Factor (Internal Marker) (AID 2282939); details: HepG2 Attagene CIS-FACTORIAL M19 internal marker reporter; actives raise or lower the signal
In short: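 Chemical-treated HepG2 (24 h) with MRTU constructs; reporter transcripts detected by fluorescent RT-PCR fragment analysis on capillary electrophoresis. Internal background marker, DMSO as baseline.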

[6] = ATG_Ets_CIS: Attagene CIS-FACTORIAL HepG2 Assay for human Erythroblast Transformation Specific (ETS) (AID 2282941); details: HepG2 ETS cis-reporter transcription, actives raise or lower the signal
In short: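 Steps: transfect HepG2 with multiple reporter units; treat compound 24 h; isolate RNA, DNase-treat, reverse-transcribe; PCR-amplify, label with 6-FAM, digest with HpaI; separate by capillary electrophoresis. Activity fitted both directions versus DMSO.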

[7] = target: Hepatocyte nuclear factor 3-beta (Homo sapiens) (UniProt Q9Y261); assay: ATG_FoxA2_CIS: Attagene CIS-FACTORIAL HepG2 Assay for human Forkhead box A2 (FOXA2) (AID 2282942); details: HepG2 cis-reporter transcription factor activity, 24 h; actives raise or lower the signal
Hepatocyte nuclear factor 3-beta (Homo sapiens), sequence (Q9Y261 whole entry, looked up): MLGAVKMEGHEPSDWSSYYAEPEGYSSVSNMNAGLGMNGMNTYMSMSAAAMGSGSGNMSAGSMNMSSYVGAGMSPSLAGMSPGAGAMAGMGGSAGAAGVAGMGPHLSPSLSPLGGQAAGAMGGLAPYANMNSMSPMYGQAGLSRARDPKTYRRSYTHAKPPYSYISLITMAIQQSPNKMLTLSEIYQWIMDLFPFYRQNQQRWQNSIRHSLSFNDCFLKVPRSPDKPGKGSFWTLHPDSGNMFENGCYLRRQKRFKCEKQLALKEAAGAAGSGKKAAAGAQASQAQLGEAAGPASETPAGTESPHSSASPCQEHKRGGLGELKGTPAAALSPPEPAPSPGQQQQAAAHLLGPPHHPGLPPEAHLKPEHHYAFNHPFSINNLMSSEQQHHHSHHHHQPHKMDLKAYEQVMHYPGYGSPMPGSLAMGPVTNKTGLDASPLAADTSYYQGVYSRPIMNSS
In short: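 Endogenous transcription factor activity is captured via cis-element-driven reporter transcripts in transfected HepG2. Total RNA taken at 24 h post-dosing; labelled RT-PCR products resolved by capillary electrophoresis. Gain or loss fitted versus DMSO.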

[8] = ATG_FoxO_CIS: Attagene CIS-FACTORIAL HepG2 Assay for human Forkhead box O (FoxO) (AID 2282943); details: HepG2 Attagene cis-reporter, FoxO element, mRNA; actives raise or lower the signal
In short: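 Endogenous transcription factor activity read from multiplexed cis-promoter reporter transcripts in transiently transfected HepG2, 24 h after dosing. Reporter RNA measured via RT-PCR plus capillary electrophoresis of FAM-labeled products; gain or loss relative to DMSO.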

[9] = ATG_GATA_CIS: Attagene CIS-FACTORIAL HepG2 Assay for human GATA Binding Protein (AID 2282944); details: HepG2 GATA cis-element reporter, Attagene multiplex mRNA; actives raise or lower the signal
In short: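 Transfected cis-reporter HepG2 cells were treated with chemicals for 24 hours. Total RNA was then converted to cDNA, amplified with reporter-specific primers and analysed by fluorescent capillary electrophoresis, using DMSO-treated wells as baseline.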

[10] = ATG_GLI_CIS: Attagene CIS-FACTORIAL HepG2 Assay for human Zinc Finger Protein GLI1 (AID 2282945); details: HepG2, Attagene cis-factorial reporter mRNA, GLI element; actives raise or lower the signal
In short: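 Bidirectional curve fits relative to DMSO, using reporter mRNA levels from RT-PCR plus capillary electrophoresis. Cells were HepG2 transiently carrying cis-regulated reporter constructs, harvested 24 h after dosing.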

[11] = target: Bile acid receptor (Homo sapiens) (UniProt Q96RI1); assay: ATG_IR1_CIS: Attagene CIS-FACTORIAL HepG2 Assay for human Nuclear Receptor Subfamily 1 Group H Member 4 (NR1H4), IR1 submotif (AID 2282946); details: IR1 reporter transcription, actives raise or lower the signal
Bile acid receptor (Homo sapiens), sequence (Q96RI1 whole entry, looked up, the tested form may be a part): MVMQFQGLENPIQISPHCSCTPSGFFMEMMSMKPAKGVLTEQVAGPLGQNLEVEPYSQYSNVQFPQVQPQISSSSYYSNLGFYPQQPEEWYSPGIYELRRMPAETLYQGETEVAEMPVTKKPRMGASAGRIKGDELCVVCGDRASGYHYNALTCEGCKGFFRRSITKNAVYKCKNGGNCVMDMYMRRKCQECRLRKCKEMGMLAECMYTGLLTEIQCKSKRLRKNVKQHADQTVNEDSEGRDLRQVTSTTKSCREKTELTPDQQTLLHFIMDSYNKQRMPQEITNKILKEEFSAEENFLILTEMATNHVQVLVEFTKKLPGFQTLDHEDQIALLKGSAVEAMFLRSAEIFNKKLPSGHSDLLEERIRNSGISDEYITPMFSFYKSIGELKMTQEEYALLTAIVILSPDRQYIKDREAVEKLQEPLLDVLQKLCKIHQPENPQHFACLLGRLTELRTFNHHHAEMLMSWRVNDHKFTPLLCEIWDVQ
In short: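 Cells (human HepG2) carry transiently transfected cis-promoter reporter transcription units. Compounds are incubated 24 h, total RNA is reverse-transcribed and amplified, and labelled fragments are resolved by capillary electrophoresis. Curves use DMSO as baseline.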

[12] = ATG_GRE_CIS: Attagene CIS-FACTORIAL HepG2 Assay for human Glucocorticoid Response Elements (GRE) (AID 2282947); details: HepG2 GRE cis-reporter, Attagene multiplex mRNA; actives raise or lower the signal
In short: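 Assay uses human hepatoma HepG2 cells transfected with cis-promoter reporter units, exposed 24 h. mRNA from reporters detected by RT-PCR plus capillary electrophoresis; DMSO serves as negative control and baseline.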

[13] = ATG_M_32_CIS: Attagene CIS-FACTORIAL HepG2 Assay for M32 Transcription Factor (Internal Marker) (AID 2282949); details: HepG2 Attagene cis-factorial M32 reporter, mRNA; actives raise or lower the signal;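 further: background control marker of the multiplexed CIS panel rather than a real target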
In short: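 Following 24 h chemical exposure of HepG2 cells transiently expressing cis-promoter reporter constructs, reporter transcript levels were determined by RT-PCR with fluorescent labelling and capillary electrophoresis, then fitted bidirectionally against DMSO.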

[14] = ATG_M_06_CIS: Attagene CIS-FACTORIAL HepG2 Assay for M06 Transcription Factor (Internal Marker) (AID 2282950); details: HepG2 Attagene CIS-FACTORIAL M06 internal marker reporter; actives raise or lower the signal
In short: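 Cells (HepG2, transiently carrying cis-driven reporter units) receive chemical for 24 h before RNA isolation. Reporter cDNA is PCR-amplified, FAM-labelled by primer extension, HpaI-digested and sized on a capillary analyser.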

[15] = target: Hypoxia-inducible factor 1-alpha (Homo sapiens) (UniProt Q16665); assay: ATG_HIF1a_CIS: Attagene CIS-FACTORIAL HepG2 Assay for human Hypoxia Inducible Factor 1 (HIF1A) (AID 2282951); details: HepG2 Attagene cis-factorial HIF1a reporter transcription; actives raise or lower the signal
Hypoxia-inducible factor 1-alpha (Homo sapiens), sequence (Q16665 whole entry, looked up): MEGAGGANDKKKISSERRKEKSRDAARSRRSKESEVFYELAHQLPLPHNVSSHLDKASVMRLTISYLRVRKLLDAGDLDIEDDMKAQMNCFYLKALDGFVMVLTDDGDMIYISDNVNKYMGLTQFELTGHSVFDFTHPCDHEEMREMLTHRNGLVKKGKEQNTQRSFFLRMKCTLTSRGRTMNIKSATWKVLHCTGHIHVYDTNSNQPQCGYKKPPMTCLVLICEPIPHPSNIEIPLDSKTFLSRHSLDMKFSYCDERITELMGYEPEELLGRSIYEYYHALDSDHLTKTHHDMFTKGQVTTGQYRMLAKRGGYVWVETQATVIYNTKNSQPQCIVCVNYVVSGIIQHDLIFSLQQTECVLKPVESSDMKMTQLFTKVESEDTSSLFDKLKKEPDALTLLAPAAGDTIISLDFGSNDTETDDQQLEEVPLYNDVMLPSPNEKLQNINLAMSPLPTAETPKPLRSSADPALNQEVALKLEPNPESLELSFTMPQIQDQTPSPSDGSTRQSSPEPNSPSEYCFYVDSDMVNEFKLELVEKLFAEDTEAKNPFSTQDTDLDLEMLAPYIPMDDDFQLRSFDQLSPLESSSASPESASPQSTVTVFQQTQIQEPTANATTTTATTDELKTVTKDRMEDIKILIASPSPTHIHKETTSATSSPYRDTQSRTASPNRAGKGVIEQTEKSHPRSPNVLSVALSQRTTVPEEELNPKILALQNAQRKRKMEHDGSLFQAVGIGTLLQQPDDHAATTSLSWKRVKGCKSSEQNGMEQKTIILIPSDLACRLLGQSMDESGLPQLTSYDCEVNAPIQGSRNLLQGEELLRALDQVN
In short: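 Activity is fitted in both directions relative to DMSO. Reporter transcripts are read by RT-PCR, fluorescent primer extension and capillary electrophoresis after 24 h chemical treatment. The cells are HepG2 carrying transiently transfected cis-element-driven reporter units responding to endogenous factors.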

[16] = target: Hepatocyte nuclear factor 6 (Homo sapiens) (UniProt Q9UBC0); assay: ATG_HNF6_CIS: Attagene CIS-FACTORIAL HepG2 Assay for human Hepatocyte Nuclear Factor 6 (HNF6) (AID 2282952); details: HepG2 Attagene cis-factorial HNF6 reporter transcription; actives raise or lower the signal
Hepatocyte nuclear factor 6 (Homo sapiens), sequence (Q9UBC0 whole entry, looked up, the tested form may be a part): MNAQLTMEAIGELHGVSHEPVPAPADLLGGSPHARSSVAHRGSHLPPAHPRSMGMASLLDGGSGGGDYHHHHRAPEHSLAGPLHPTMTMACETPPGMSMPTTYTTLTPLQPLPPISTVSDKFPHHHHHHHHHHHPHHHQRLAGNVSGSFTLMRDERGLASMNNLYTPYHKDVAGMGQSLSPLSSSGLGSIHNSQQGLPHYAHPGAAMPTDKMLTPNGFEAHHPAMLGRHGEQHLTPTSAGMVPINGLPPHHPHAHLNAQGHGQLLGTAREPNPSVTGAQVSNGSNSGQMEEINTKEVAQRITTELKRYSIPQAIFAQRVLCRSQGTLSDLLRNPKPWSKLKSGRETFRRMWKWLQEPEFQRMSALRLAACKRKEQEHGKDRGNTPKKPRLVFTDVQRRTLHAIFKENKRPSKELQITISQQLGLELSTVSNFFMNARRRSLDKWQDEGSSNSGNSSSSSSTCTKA
In short: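 Reporter mRNA induction or loss in HepG2 after 24 h exposure; transient cis-MRTU transfection; fragments quantified by capillary electrophoresis; bidirectional analysis, DMSO as negative control.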

[17] = ATG_MRE_CIS: Attagene CIS-FACTORIAL HepG2 Assay for human Metal Responsive Element (MRE) (AID 2282954); details: HepG2 MRE cis-reporter transcription, Attagene multiplex; actives raise or lower the signal
In short: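 After a 24 h chemical exposure, transiently transfected HepG2 cells yield RNA whose reporter sequences are amplified, FAM-labelled and sized by capillary electrophoresis. Curves are fitted bidirectionally relative to DMSO.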

[18] = ATG_ERE_CIS: Attagene CIS-FACTORIAL HepG2 Assay for Estrogen Response Element (ERE) (AID 2282940); details: HepG2 ERE cis-reporter, Attagene RNA transcript; actives raise or lower the signal
In short: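 Human liver cells (HepG2) bearing transiently transfected, promoter-regulated reporter units were exposed 24 h. Reporter mRNA induction was detected by capillary electrophoresis of labelled RT-PCR products and fitted bidirectionally to DMSO.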

[19] = ATG_ISRE_CIS: Attagene CIS-FACTORIAL HepG2 Assay for human Interferon Regulatory Factor 1 (IRF1) binding to an Interferon-Stimulated Response Element (ISRE) (AID 2282948); details: HepG2 ISRE cis-reporter (Attagene), mRNA transcription readout; actives raise or lower the signal
In short: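 Transfected HepG2 (multiple reporter transcription units, cis elements) dosed 24 h. RNA → oligo(dT) RT → PCR → 6-FAM primer extension → HpaI → CE. DMSO = negative control/baseline.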

[20] = target: Heat shock factor protein 1 (Homo sapiens) (UniProt Q00613); assay: ATG_HSE_CIS: Attagene CIS-FACTORIAL HepG2 Assay for human Heat Shock Transcription Factor 1 (HSE) (AID 2282953); details: HepG2 HSE cis-reporter, Attagene RNA transcription; actives raise or lower the signal
Heat shock factor protein 1 (Homo sapiens), sequence (Q00613 whole entry, looked up): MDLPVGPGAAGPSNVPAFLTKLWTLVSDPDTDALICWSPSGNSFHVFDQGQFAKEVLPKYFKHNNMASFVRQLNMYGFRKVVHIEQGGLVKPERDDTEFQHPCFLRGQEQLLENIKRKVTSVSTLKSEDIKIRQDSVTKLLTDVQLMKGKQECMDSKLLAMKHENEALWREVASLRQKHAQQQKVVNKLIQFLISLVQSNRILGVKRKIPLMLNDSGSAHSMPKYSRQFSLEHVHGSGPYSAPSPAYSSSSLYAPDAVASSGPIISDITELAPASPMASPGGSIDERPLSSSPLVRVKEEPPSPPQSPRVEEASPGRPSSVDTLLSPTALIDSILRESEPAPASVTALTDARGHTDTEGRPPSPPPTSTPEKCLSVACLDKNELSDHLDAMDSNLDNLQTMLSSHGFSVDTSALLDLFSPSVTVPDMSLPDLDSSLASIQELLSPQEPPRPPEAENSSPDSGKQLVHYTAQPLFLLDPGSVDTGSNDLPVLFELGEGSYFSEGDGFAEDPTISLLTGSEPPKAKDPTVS
In short: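 Liver-derived HepG2 cells carry transiently introduced multiple reporter units governed by cis promoters. Reporter RNA measured 24 h post-dose through reverse transcription, PCR amplification, fluorescent labelling and capillary electrophoresis, normalised to DMSO.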

Measured: AC50

Oc1cc(Cl)ccc1Oc1ccc(Cl)cc1Cl
inactive: [1] | [2] | [3] | [4] | [5] | [6] | [7] | [8] | [9] | [10] | [11] | [12] | [13] | [14] | [15] | [16] | [17]
active: [2] 13.4 µM | [4] 11.3 µM [middle of 4 runs] | [6] 7.09 µM and 17.9 µM and 5.97 µM | [9] 5.97 µM | [12] 11.1 µM | [17] 15.3 µM [middle of 6 runs]

CCOCN(C(=O)CCl)c1c(C)cccc1CC
not listed: [11] | [20]
inactive: all other assays above

CNC(=O)CSP(=S)(OC)OC
not listed: [11] | [12] | [14] | [19] | [20]
inactive: all other assays above

Cc1[nH]c(=O)n(C(C)(C)C)c(=O)c1Cl
active: [17] 50 µM
not listed: [12] | [14] | [19] | [20]
inactive: all other assays above

CCS(=O)(=O)c1cccnc1S(=O)(=O)NC(=O)Nc1nc(OC)cc(OC)n1
not listed: [14] | [18] | [19] | [20]
inactive: all other assays above

CCC(C)Nc1c([N+](=O)[O-])cc(C(C)(C)C)cc1[N+](=O)[O-] (stereo unspecified)
active: [18] 5.96 µM | [17] 31.6 µM
not listed: [11] | [14] | [19] | [20]
inactive: all other assays above

O=C(NC(=O)c1c(F)cccc1F)Nc1ccc(OC(F)(F)C(F)OC(F)(F)F)c(Cl)c1 (stereo unspecified)
not listed: [11] | [14] | [19] | [20]
inactive: all other assays above

CC[C@H](C)[C@H]1O[C@]2(C=C[C@@H]1C)C[C@@H]1C[C@@H](C/C=C(\C)[C@@H](O[C@H]3C[C@H](OC)[C@@H](O[C@H]4C[C@H](OC)[C@@H](O)[C@H](C)O4)[C@H](C)O3)[C@@H](C)/C=C/C=C3\CO[C@@H]4[C@H](O)C(C)=C[C@@H](C(=O)O1)[C@]34O)O2 (tested in a mixture with another compound)
not listed: [11] | [19] | [20]
inactive: all other assays above

COP(=S)(OC)Oc1ccc(SC)c(C)c1
active: [18] 17.7 µM
not listed: [11] | [20]
inactive: all other assays above

O=C(O)COc1ccc(Cl)cc1Cl
not listed: [11] | [14] | [18] | [20]
inactive: all other assays above

CCCN(CCC)c1c([N+](=O)[O-])cc(C(F)(F)F)cc1[N+](=O)[O-]
not listed: [12] | [14] | [19] | [20]
inactive: all other assays above

CNC(=O)Oc1ccccc1OC(C)C
not listed: [11] | [14] | [19] | [20]
inactive: all other assays above

COP(=O)(OC)OC=C(Cl)Cl
active: [4] 14.4 µM | [19] 50 µM | [17] 36.7 µM
not listed: [11] | [12] | [14] | [20]
inactive: all other assays above

N#CN
not listed: [11] | [14] | [19]
inactive: all other assays above
